# Reference: the supplement of paper PMC6555819
# Tested on: VDR:RXRa (NR concentration 270 nM, RXRa partner concentration 90 nM)
# Experiment: PBM binding z-score (relative to random genomic background probes); higher = stronger binding; sequences stand for … in GC…GCGATTGACAGCGTAGAATGAAGG
# Description: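 Protein-binding microarray (Agilent 4x180K custom design, double-stranded 60-nt probes: 5' GC cap, 34-nt variable region, 24-nt constant primer region; full probe sequence given). Purified or IVT nuclear receptor:RXRα heterodimers (3:1 NR:RXRα, mostly 270:90 nM) or homodimers were incubated for 1 h in PBS with 2% milk and no ligand, then detected with Alexa488 antibodies. Fluorescence from o1-orientation probes (~5 replicates averaged) was converted to z-scores against 500 random hg19 background probes. Variable regions are seed direct-repeat (DR0–DR5) sites, all their single-nucleotide variants and half-site ablations.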
row,Sequence,PBM binding z-score
1,TCATATAGGTAAATGCTAGGTGAAAGTCCGATCT,0.886
2,CCTAGCAGGCCAGGGTCACTCCAGCATTTCGCTT,2.18
3,ATGTCTAGGTAAAAGTTCAGTGAATCCCGAGGAT,1.3
4,GGAACGAGGCCATTCGAGTTGATAGCATGGCGAT,1.43
5,CAGAGTAGGTTATGGGGCATTCAGGCAACGGTGA,0.214
6,CGAACTAGGTCAGCCAGGACAGTGAATACATTGA,3.1
7,CATACTGGGCCAAGGTCATTGATCAGTCAAAGCA,3.48
8,CCTTACGGGTCACTCCGGGTTATAGCATCGGAGT,4.18
9,CAAACTAGGTCAAAGGTCTAAGTCGAGCCAACCA,2.98
10,TCATATAGGTAAAAGGTGACAGTCGGTGTGGTAA,1.35
11,CCTTACGGGTCACTGACAGGTTATAGCCTTTGGA,3.77
12,GTACCAAGGTGAATAGGACGTTGATGAGTAGGCG,-0.357
13,CCTTACGGGCCACTCCAGGTTATAGCATCGGAGT,-0.25
14,TCTCGGAGGACACGAACGGTCAGAGCTCGACATC,0.073
15,CGAACTAGGTCAGAACAGAACAGTGAAGGATGAT,-0.0419
16,TCTTGTAGATCAACTGGAGGTTAAGAAAGATCGA,0.589
17,TCATATAGGTAAAAGGTGGAAGTCGGTGTGGTAA,1.11
18,GTAACGAGGGCATTCGAGTTGATAGCATGGCGAT,3.62
19,TCTAGTTAGTCAAAGGTCACACACTCGAAATGCG,4.97
20,CAAACTAGGTCACCGGAAGGACAAAGTCCGCATG,3.49

row,Sequence,PBM binding z-score
1,CGTCCAAGGTCTGCAGGTCAGTGAAAGCGACGTG,-0.117
2,TCGAGTAGGTCAGGGGCATTCAGAATGGCGTCGA,1.55
3,CCGTACGGGTCACTGACAGGTTATAGCATTTGGA,3.72
4,TCGAGTGGGTTAGTCGGGGCATTCAGCCAACATA,2.25
5,CCTAGTTGGTCAGGCGGTCACACACCGGATATGA,0.0126
6,TCATACAGGTGAAGGTAACTCAGGTACGCAGTCG,1.36
7,CCTGCTGGGCCAAGGTCATTGATCAGTCAAAGCA,3.06
8,CGGCCAAGGTCAGCAGGTCAGTGAAAGCGACGTG,3.8
9,CGTCAAGGTTCAACTAAGGTAACGTAAAGCACGC,3.94
10,ATCGAAAGGCCGTGAGGTGAGTATACAGAAAGGC,-0.0584
11,CATACAGGGGCAGCTAGGCCAGAGTAGGGACGGC,-0.446
12,GATACAGGGTCAAGGCCAGATTACGCGTATTGAT,4.45
13,ATACCAACGTGATCGTGAGGTCGTTGATACTAAC,1.8
14,ATCTCTAGGTAAGTCTCAGTTCAGTGAAGAACGC,0.65
15,GCATACAGGTGAAACGCAGGTAACTCAGGGTGGC,-0.304
16,GGAACGAGGGCAAAGTTGATAACATCTGTCGACG,1.68
17,GCAGACAGGTGAAACGCAGCTAACTCAGGGTGGC,-0.847
18,CTCGAAAGGTCGGTTGAGGTTAGTATACGGATAA,3.58
19,GGAACGAGGGCAAAGTTGATAGCATCTGTCGACG,1.23
20,TCTGCTAGGTCAAGGATGGTCAGCTAATCTGCTA,1.18
